Inconclusive results are not listed. Where a call stands in place of a potency, no number is given. The source made the active and inactive calls. Calls follow the shape of the dose curve; as a rule, active = well fitted inhibition curve with a large enough effect; inconclusive = small, poorly fitted or top-dose-only effect; inactive = no such curve, though single readings can be large or run the other way.
Assay: qHTS to identify inhibitors of the type 1 interferon - major histocompatibility complex class I in skeletal muscle: primary screen against the NCATS Mechanism Interrogation Plate v5.0 (MIPE) Libary (AID 1347411); also: nearly all actives have a fitted effect of over 65% in size
Conditions: iHSKM cells + IFN-b, HiBiT-tagged MHC-I luminescence, 24 h; series mostly up to 45.8 µM
Excerpt: Assay Submitter (PI): Travis B. Kinder Ph.D. & James Inglese Ph.D.
Assay Development and Screening Technology Laboratory (ADST)
National Center for Advancing Translational Sciences (NCATS), Rockville, MD
National Institute of Health (NIH), Bethesda, Maryland
Idiopathic inflammatory myopathies, collectively referred to as myositis, are a group of rare autoimmune diseases characterized by skeletal muscle inflammation, weakness, and usually accompanied by systemic pathologies of the skin, lungs, or vasculature. Current immunosuppressive therapies and glucocorticoids are often not curative and are accompanied by harsh side effects, especially in children with juvenile myositis. We initiated a drug repurposing and development program to identify more targeted, less toxic therapeutics to treat myositis. Although its cause is not known, muscle from a subset of patients have an abundance of the inflammatory type 1 interferon (IFN) and a down-stream product major histocompatibility complex class I (MHC class I), which are both thought to contribute to damage and weakness. We conducted quantitative high throughput screening on 6,576 compounds (4,679 unique) through a series of cell-based assays to identify those that inhibit the IFN-stimulated expression of MHC class I in muscle precursor cells (myoblasts). The compound identification and evaluation strategy utilized a primary screen with reporter-tagged MHC class I in genome-engineered myoblasts, ATP content counter screen for viability, HLA-ABC immunofluorescence secondary screen, and HLA-B RT-qPCR tertiary screen.
The primary screen utilized CRISPR/Cas9 genome-engineering of immortalized human myoblasts, C25cl48, where a pro-luminescent reporter HiBit was fused to the C-terminus of endogenous MHC class I allele HLA-B*08:01 (HLA-B HiBit myoblasts). HiBit is an 11 amino acid fragment of NanoLuc luminescent reporter (Promega Corporation), and when complexed to the larger LgBit fragment, the reconstituted enzyme produces light in the presence of furimazine substrate (Schwinn et al., 2018). Briefly, HLA-B HiBit myoblasts were plated into 1536-well plates, treated with 4.0 ng/ml human IFN-beta and 2,480 compounds from the NCATS Mechanism Interrogation Plate v5.0 (MIPE5.0) in an 11-point, 1:3 titration with a high final concentration of 46 uM. After 24 hrs of treatment, cells were assayed by Nano-Glo HiBiT Lytic Detection System (Promega) and luminescence measured by a ViewLux 1430 Ultra HTS (Perkin Elmer).
Schwinn MK, Machleidt T, Zimmerman K, Eggers CT, Dixon AS, Hurst R, Hall MP, Encell LP, Binkowski BF, Wood K V. 2018. CRISPR-Mediated Tagging of Endogenous Proteins with a Luminescent Peptide. ACS Chem Biol 13:467-474. doi:10.1021/acschembio.7b00549
PROTOCOL TABLE (as described by Inglese et al., 2007)
SEQUENCE No. (e.g., 1, 2, 3, etc.); […] (e.g., Cells, Incubation, Reagent, etc.); VALUE; DESCRIPTION
1a; Cells; 5 uL; Use a Multidrop Combi (Thermo Scientific) to seed 300 cells/well into 24 Greiner 1536 well white/solid bottom, high base, TC plates in 5 ul/well of iHSKM growth medium (GM) without dexamethasone into columns 1+2. Add metal lids with gas-exchange holes
1b; Cells; 5 uL; Use a Multidrop Combi (Thermo Scientific) to seed 300 cells/well into 24 Greiner 1536 well white/solid bottom, high base, TC plates in 5 ul/well of iHSKM GM without dexamethasone + 4 ng/ml IFN-b into columns 3 - 48. Add metal lids with gas-exchange holes
2; Incubate; 1 hr; Incubate at 37 C, 5% CO2, 95% RH
3; Compounds; 23 nl; Use Pin Tool (Wako) to transfer DMSO control, ruxolitinib IFN-b inhibitor control [High Concentration = 80 uM final, 16-pt, 1:2 in duplicate], and library compounds in DMSO
4; Incubate; 24 hrs; Incubate at 37 C, 5% CO2, 95% RH
5; Dispense; 2.5 ul; Use BioRAPTR FRD (Beckman Coulter) to add HiBit lytic reagent
6; Incubate; 10 min; Incubate in the dark at ambient temperature for lysis
7; Detector; 5 sec; Measure luminescence with ViewLux 1430 Ultra HTS (Perkin Elmer). […]
Potency is read from the fitted curve at half-maximal effect.

| Structure (SMILES) | Potency |
| --- | --- |
| CNC(=O)c1ccc(N2C(=S)N(c3ccc(C#N)c(C(F)(F)F)c3)C(=O)C23CCC3)cc1F | inactive |
| C[C@]12CCC(=O)C(O)=C1CC[C@@H]1[C@@H]2CC[C@]2(C)C(=O)CC[C@@H]12 | inactive |
| N[C@@H](Cc1ccc(N(CCCl)CCCl)cc1)C(=O)O | inactive |
| CC(O)(CS(=O)(=O)c1ccc(F)cc1)C(=O)Nc1ccc(C#N)c(C(F)(F)F)c1 (stereo unspecified) | inactive |
| COC1(CS(=O)c2ccccc2)CCN(CCc2c[nH]c3ccc(F)cc23)CC1 (stereo unspecified) | inactive |
| NCC1(CC(=O)O)CCCCC1 | inactive |
| C[C@@H]1O[C@@H](O[C@H]2C[C@@H](O)[C@]3(CO)[C@H]4[C@H](O)C[C@]5(C)[C@@H](C6=CC(=O)OC6)CC[C@]5(O)[C@@H]4CC[C@]3(O)C2)[C@H](O)[C@H](O)[C@H]1O | 37 nM (active) |
| NN=C(N)N | inactive |
| C#CCN(C)[C@H](C)Cc1ccccc1 | inactive |
| O=C(O)C(=O)c1cn(Cc2ccccc2)c2ccc(-c3ccc(OC(F)(F)F)cc3)cc12 | inactive |
| Cn1c(CCCC(=O)O)nc2cc(N(CCCl)CCCl)ccc21 | inactive |
| CNCC(O)c1ccc(O)cc1 (stereo unspecified) | inactive |
| CN(C)[C@@H]1C(=O)C(C(N)=O)=C(O)[C@@]2(O)C(=O)C3=C(O)c4c(O)cccc4[C@@](C)(O)[C@H]3C[C@@H]12 | inactive |
| COC[C@@H](NC(C)=O)C(=O)NCc1ccccc1 | inactive |
| O=c1[nH]c2ccccc2n1CCCN1CCC(n2c(=O)[nH]c3cc(Cl)ccc32)CC1 | inactive |
| O=P1(NCCCl)OCCCN1CCCl (stereo unspecified) | inactive |
| N[C@@H]1C[C@H]1c1ccccc1 | inactive |
| Cc1cccc(C)c1NC(=O)CN1CCCC1=O | inactive |
| Cc1cc(SCc2sc(-c3ccc(C(F)(F)F)c(F)c3)nc2C)ccc1OCC(=O)O | inactive |
| Cn1cc(C2=C(c3cn(C4CCN(Cc5ccccn5)CC4)c4ccccc34)C(=O)NC2=O)c2ccccc21 | inactive |
| CN(C)CCN(C)CCc1ccc(Cl)c(Cl)c1 | inactive |
